Screening data deposited in PubChem by University of Kansas High Throughput Screening Laboratory.
Pf apPOL block – Pf-apPOL DNA polymerase inhibition; hit rate 0.25% among 210,000; Recombinant Pf-apPOL, molecular beacon fluorescence, 1.5 h; inhibition, % at 10 µM; AID 1794808
mHTT-CaM PPI inh – inhibitors of human mutant huntingtin-calmodulin interaction. AlphaScreen His-mHTT/GST-CaM binding, luminescence. AID 1671202. P42858. hit rate 3.6% among 190,000. inhibition, % at 15 µM;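 also: 0% = both proteins with DMSO and 100% = one protein alone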
The depositor's hits bear a star; . = no result given. Shown are actives, neighbours in structure and some others; about 3.6% of the full set was active somewhere. Rule as the data show it: active = inhibition above about 50%; inactive = the rest.

SMILES	Pf apPOL block	mHTT-CaM PPI inh
COCCC1CCN(C(=O)c2c(F)cccc2F)CC1	-5.7	-5.6
Cc1cccnc1Nc1nc(-c2ccc(O)c(O)c2)cs1	-3.0	62.0*
Cc1c(NC(=O)COc2ccccc2[N+](=O)[O-])cccc1-c1nc2ncccc2o1	1.4	7.6
Cc1[nH]c2ccccc2c1C(Nc1ccccn1)c1ccc([N+](=O)[O-])cc1 (stereo not given)	-1.1	97.1*
Cc1cccnc1NC(=O)C(C)Oc1cccc(Cl)c1 (stereo not given)	5.4	0.0
O=C(CSc1nnc(-c2ccco2)c(-c2ccco2)n1)Nc1cccc(Br)c1	-3.3	100.0*
O=C(c1cc2ccccc2[nH]1)N1CCC2(C1)NC(=O)N(Cc1ccc(F)cc1)C2=O (stereo not given)	-2.4	-1.8
CCOc1cc(/C=C2\SC(=N)N(c3nonc3N)C2=O)ccc1O	51.8*	16.0
Cc1ccnc(NC(=O)C2CCCC2)c1	-1.5	-3.8
O=c1[nH]c2ccc([N+](=O)[O-])cc2c(-c2ccccc2)c1Sc1nc2ccccc2o1	12.2	11.0
Cc1ccccc1NC(=O)C1CC(Cl)=CCC1C(=O)O (stereo not given)	64.4*	-3.9
Cc1nc2c(C(=O)NC3CCCCC3)cnn2c(C)c1Cc1ccccc1Cl	-2.5	2.0
Cc1ccc2nc(-c3ccc(NC(=O)c4cc(C(C)(C)C)nn4Cc4ccccc4)cc3)sc2c1	0.7	.
COC(=O)c1cnc2nc(C)ccc2c1Nc1ccc(Cl)cc1C	0.9	85.3*
CC(=O)N1CCc2[nH]c3ccc(C(=O)NCc4ccc(N5CCN(C)CC5)cc4)cc3c2C1	-1.8	20.9
COc1ccc(C2=N/C(=C\c3ccccc3[N+](=O)[O-])C(=O)O2)c(Cl)c1	77.1*	1.0
O=c1[nH]c(CN2CCCCC2)nc2c1oc1ccccc12	69.3*	4.0
O=C(NCc1cccc(F)c1)C1CCN(c2cncnc2N2CCOCC2)CC1	-4.4	-2.0
COc1ccc(S(=O)(=O)NCCC2CCN(C(=O)c3ccccc3)CC2)cc1	1.1	28.0
Cc1ccc(OCC(O)CN2CCN(c3ccc(F)cc3)CC2)cc1C (stereo not given)	-4.2	35.8
NC(N)=NC(N)=Nc1cc(-c2cccs2)[nH]n1	1.7	.
O=C(Nc1ccccc1F)c1ccc2nc(-c3ccco3)c(-c3ccco3)nc2c1	2.8	-0.6
O=C(Nc1ccc2c(c1)OCO2)c1ccccc1Cl	-6.4	-4.7
O=C1NC(=O)[C@H]2[C@@H]1[C@@H](C(=O)c1ccccc1)N1c3ccccc3C=C[C@H]21	.	58.4*
O=[N+]([O-])c1ccc2c(c1)c(-c1ccccc1)c(CO)n2Cc1ccccc1	-0.9	4.5
SMILES	Pf apPOL block	mHTT-CaM PPI inh
COc1ccc2nc(-c3ccc(OC)c(NC(=O)CC4CCCC4)c3)cn2n1	-12.4	-10.2
COc1ccc(-c2nnc(NC(=O)c3ccc(S(=O)(=O)N(C)C)cc3)o2)cc1	-1.1	30.0
Cc1cc(C2C3=C(CC(C)(C)CC3=O)N=C3c4ccccc4C(=O)C32)cc(C)c1O (stereo not given)	0.2	38.0
Cn1cnnc1SCC(=O)Nc1ccc(/C=C/c2ccccc2)cc1	-6.5	4.0
CC(C)CN1CCn2cc(C(=O)N3CCN(c4ccc(Cl)cc4)CC3)nc2C1	-8.7	91.5*
Cc1nc(SCc2noc(CSc3nc(C)c(C)c(C)c3C#N)n2)c(C#N)c(C)c1C	.	-14.3
COc1ccc(C2CC(C(F)(F)F)n3nc(C(=O)Nc4cccnc4)cc3N2)cc1 (stereo not given)	54.7*	14.0
COc1cc(CNc2cc(OC)c(OC)c(OC)c2)c([N+](=O)[O-])cc1OC	2.0	40.9
CC(=O)Nc1cccnc1-c1ccc(C(=O)Nc2ccc(C(C)C)cc2)cc1	0.6	23.7
COc1cc(C2=N/C(=C3/OC(=O)c4ccccc43)C(=O)O2)cc(OC)c1OC	4.7	-1.0
COc1ccc(-c2c(C)[nH]n3c(=O)cc(-c4ccc([N+](=O)[O-])cc4)nc23)cc1	-3.0	53.2*
Cc1ccc(SC[C@H](CC(C)C)N2CCN(CCc3ccccc3)CCC2=O)cc1	-5.5	80.4*
CCC(=O)Nc1cccc(-c2noc(C3CCN(C(=O)c4ccccn4)CC3)n2)c1	2.7	2.7
O=C(CC1CCN(S(=O)(=O)c2cccs2)CC1)NCc1ccc(Cl)cc1	-2.7	-14.0
O=C(c1cn2c(n1)CSCC2)N1CCC(Cc2ccccc2)CC1	0.6	57.3*
O=C(NC(/C=C/c1ccccc1)c1cc([N+](=O)[O-])c2cccnc2c1O)C1CCCCC1 (stereo not given)	10.4	30.0
CN1C/C(=C/c2ccco2)C(=O)/C(=C/c2ccco2)C1	.	30.1
